The whole screen tested about 330,000 compounds, of which about 7,300 (2.2%) were called active. The sample as a whole holds a higher share of actives than the screen did. A number with no mark means an inactive call.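 The calls were made as follows: active = inhibition of at least 40%; inactive = the rest.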
Experiment: growth inhibitors of tim10-1 mutant yeast, primary screen, luminescence, uHTS (AID 463190);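 also: mutant grown at 25 °C; 0% = DMSO wells with yeast and 100% = wells holding no yeast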
Details: S. cerevisiae tim10-1 ts strain growth, BacTiter-Glo, 24 h; at 20 µM; stronger effect = higher value

| SMILES | inhibition |
| --- | --- |
| FC(F)(F)c1cccc(-c2cc3ccccc3nc2N2CCCC2)c1 | -16.8% |
| O=C(CCc1nc2ccccc2c(=O)[nH]1)OCC(=O)c1cccc(Cl)c1 | 18.5% |
| Cc1ccc(CC(=O)Nc2ccc(S(=O)(=O)N3CCOCC3)cc2)cc1C | 19% |
| COc1ccc(C2Nc3ccccc3C(=O)N2c2ccc(Cl)cc2)cc1Cn1cc([N+](=O)[O-])cn1 (centres undefined) | 28% |
| C=CC[C@@H](CC(=O)NCCO)C(=O)N[C@H](C)COC(=O)[C@@H](CC=C)CC(=O)OC(C)(C)C | -5.11% |
| O=S(=O)(Nc1ccc2nc(N3CCOCC3)sc2c1)c1ccccc1 | 3.87% |
| O=[N+]([O-])c1ccc(N/N=C/c2ccccc2)cc1 | 40.7% (active) |
| COc1ccc2c(c1)C(NS(=O)(=O)OCC(Cl)(Cl)Cl)CCC2 (centres undefined) | 45.1% (active) |
| COc1ccc(Nc2cc(=O)n(-c3ccccc3)c3c2c(=O)n(C)c(=O)n3C)cc1 | 14.6% |
| O=CN1CCN(C(=O)c2ccc3c(c2)OCO3)CC1 | -19.2% |
| CSc1nnc2ccc(-c3ccc(C)cc3)nn12 | 45.7% (active) |
| C[C@H](CO)N1C[C@H](C)[C@@H](CN(C)S(=O)(=O)c2ccc(F)cc2)Oc2c(NC(=O)Nc3ccccc3)cccc2C1=O | -4.64% |
| COc1ccc(N2CCN(Cc3ccc(Br)s3)CC2)cc1 | 19.9% |
| COc1ccc(C2(CNC(=O)C(c3ccccc3)c3ccccc3)CCOCC2)cc1OC | 15.2% |
| Cc1cc(CNCc2c(C(=O)N(C)Cc3ccccc3)nc3ccccn23)nn1C | 10.5% |
| Cc1nn(C(=O)c2ccoc2C)c(N)c1-c1ccccc1 | 2.61% |
| COCCn1cnc2c1c(=O)n(CC(=O)NN)c(=O)n2Cc1ccccc1 | 10.9% |
| O=C(NCC1CCCO1)C1CCN(C2CCN(C(=O)C3CCCCC3)CC2)CC1 (centres undefined) | -2.3% |
| CCCCN(C)CCNC(=O)C1CCCN(S(=O)(=O)c2cccc3nsnc23)C1 (centres undefined) | 8.01% |
| O=C1c2ccccc2C(=O)c2c1cccc2N1CCN(CCO)CC1 | 15.9% |

| SMILES | inhibition |
| --- | --- |
| C/C(=N\N1CCN(Cc2ccc(C)cc2)CC1)c1ccco1 | -7.59% |
| O=C(O)CCCCCCCCc1cn(CN2C(=O)c3ccccc3C2=O)nn1 | -13.2% |
| c1ccc(-c2nnc3n2NC(c2ccc4c(c2)OCO4)S3)cc1 (centres undefined) | 51.2% (active) |
| O=C(CSc1nnc(-c2cccs2)n1Cc1ccco1)c1ccc2c(c1)OCO2 | -3.98% |
| COc1cc(C=O)ccc1Oc1nnnn1-c1ccccc1 | 22.8% |
| N#Cc1ccc(CSc2nnc(-c3ccccn3)n2-c2ccc(Cl)cc2)cc1 | 40% (active) |
| CCOC(=O)C1CCN(C(=O)COc2cccc3ccccc23)CC1 | 6.37% |
| COc1cc(N2C(=O)CC3(CCCC3)CC2=O)cc(OC)c1OC | 11.2% |
| O=S(=O)(Nc1ccc2[nH]ncc2c1)c1ccccc1Cl | 6% |
| COc1ccc(C(=O)COC(=O)COc2ccc(C)c(C)c2)cc1 | 10.1% |
| O=C(Nc1cccc2cccnc12)c1cccc(Cl)c1 | 20.4% |
| CCOC(=O)c1[nH]cnc1C(=O)Nc1ccccc1C | 11.6% |
| CC(C)N(C(=O)Cn1cc(S(=O)(=O)CC(=O)N2CCOCC2)c2ccccc21)C(C)C | -3.3% |
| COc1ccc(/C(N)=N/OC(=O)CCCc2ccccc2)cc1 | 45.1% (active) |
| Cc1cccc(NC(=O)c2ccc3ccccc3n2)n1 | 27.1% |
| O=C(Nc1ccon1)c1nc[nH]c1C(=O)NCc1ccccc1 | 7.98% |
| CCCCC[C@H]1CN(C2CCCCC2)C(=O)[C@@H]1CC(=O)NCc1ccc(OC)cc1 | 17.9% |
| O=C(COC(=O)C1CC2C=CC1C2)Nc1ccccc1 (centres undefined) | 13.3% |
| Cn1c(=O)n(Cc2ccco2)c(=N)c2c3c(sc21)CCCC3 | 12.5% |
| O=C(Nc1ccc2c(c1)OCO2)C1CC1(Cl)Cl (centres undefined) | -5.38% |

| SMILES | inhibition |
| --- | --- |
| COc1cc(Cl)c(C)cc1NC(=O)CSc1nnc(-c2ccco2)n1CC(C)C | 42.7% (active) |
| O=C(NC(Cc1ccc(O)cc1)C(=O)O)/C(=C/c1ccccc1)NC(=O)c1ccccc1 (centres undefined) | -12.7% |
| OCC[C@H]1C[C@H](O)[C@@H](O)[C@]2(Cc3ccccc3CO2)O1 | 19% |
| COc1ccc(Cl)cc1NC(=O)C(C)N1CCc2ccccc21 (centres undefined) | 10.7% |
| Cc1cccc(-n2ncc(Cl)c(Cl)c2=O)c1 | -25.8% |
| O=[N+]([O-])c1ccc2c(c1)Nc1nc3ccccc3nc1N2 | 60.5% (active) |
| CC(=O)c1ccc(NC(=O)c2ccc3c(Cl)c4c(nc3c2)CCCC4)cc1 | 13.3% |
| CCNC(=S)N(CCc1c(C)[nH]c2ccc(C)cc12)Cc1ccco1 | 45.6% (active) |
| CCOC(=O)c1cc2cc(-c3c(C(=O)OCC)oc4cc(O)cc(O)c4c3=O)ccc2o1 | 27.5% |
| O=C(Nc1ccccc1Cl)/C(Cl)=C(\Cl)S(=O)c1ccccc1 (centres undefined) | 78.1% (active) |
| O=C(Nc1nnc(CCN2CCCCC2)s1)c1cccc(Cl)c1 | -12.8% |
| CC(=O)N/C(=C\c1ccccc1)C(=O)OC(C)C(=O)N(C)c1ccccc1 (centres undefined) | 4.65% |
| CCOC(=O)N/N=C/c1cccnc1 | 5.36% |
| CCOc1cccc(-c2nn3c(-c4ccccn4)nnc3s2)c1 | 42% (active) |
| Cn1c(SCC(=O)Nc2cccc(NC(=O)c3cccs3)c2)nnc1-c1ccncc1 | -9.32% |
| COc1ccc(CC(=O)N[C@@H]2c3cc(OC)c(OC)cc3C[C@H]2OCc2ccccc2)cc1 | 15.2% |
| CCc1cccc(CC)c1NC(=S)NCc1ccc2[nH]c(C)cc2c1 | 48.6% (active) |
| NS(=O)(=O)c1ccc(CCNC(=O)Nc2ccc(Cl)cc2)cc1 | 8.7% |
| CCc1ccc(NC(=O)NC(C)c2ccc3c(c2)OCO3)cc1 (centres undefined) | 2.45% |
